# According to PubChem BioAssay (NCI):
# This is part of a sample that, as a whole, favours compounds with a hit. Of some 79,000 tested, about 15% had one in any assay. A number with no mark means an inactive call. Calls of active or inactive are those of the source. No stated cut-off is given here; in the data, active means growth inhibition above about 70%; inactive means the rest.
# Key:
# [1] = NCI Yeast Anticancer Drug Screen. Data for the rad52 strain (AID 147);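 further: 0% = growth of vehicle-treated control cultures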; conditions: S. cerevisiae rad52 mutant growth inhibition, hits give high values
# How it was run: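 Screen used a yeast mutant impaired in DNA repair. After compound exposure, growth was measured. Values reflect inhibition compared with vehicle-treated cells.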
# [2] = NCI Yeast Anticancer Drug Screen. Data for the wt1 strain (AID 149);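 further: 0% = growth of vehicle-treated wt1 cultures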; conditions: S. cerevisiae wt1 strain (SPY 50644) growth inhibition, hits give high values
# How it was run: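 Vehicle-normalised growth inhibition; strain wt1; compound exposure.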
# [3] = NCI Yeast Anticancer Drug Screen. Data for the rad50EPP+ strain (AID 151);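 further: 0% = growth of vehicle-treated control cultures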; conditions: S. cerevisiae rad50 mutant strain, hits give high values
# How it was run: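 Exposing the rad50EPP+ strain to each compound, growth was compared with vehicle-only cultures to give inhibition.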
# [4] = NCI Yeast Anticancer Drug Screen. Data for the mgt1 strain (AID 153); conditions: S. cerevisiae mgt1 mutant growth inhibition, hits give high values
# How it was run: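 Genetically defined yeast (mgt1) treated with compound; inhibition of growth expressed against vehicle-treated controls.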
# [5] = NCI Yeast Anticancer Drug Screen. Data for the rad50 strain (AID 155);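 further: 0% = growth of vehicle-only cultures of the same strain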; conditions: S. cerevisiae rad50 strain growth inhibition, hits give high values
# How it was run: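 A DNA repair-deficient yeast mutant serves as the test organism; compound-induced growth inhibition is calculated against vehicle-treated cells.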
# [6] = NCI Yeast Anticancer Drug Screen. Data for the mec2-1 strain (AID 157); conditions: S. cerevisiae mec2-1 strain, hits give high values
# How it was run: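 Readout is yeast growth inhibition, normalised to vehicle-treated controls, in the mec2-1 strain exposed to compound.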
# [7] = NCI Yeast Anticancer Drug Screen. Data for the rad14 strain (AID 159);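 further: 0% = growth of vehicle-treated control cultures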; conditions: S. cerevisiae rad14 strain growth inhibition, hits give high values
# How it was run: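 Vehicle-treated cultures served as the baseline for growth inhibition of a DNA repair-mutant yeast strain exposed to each compound.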
# [8] = NCI Yeast Anticancer Drug Screen. Data for the sgs1 mgt1 strain (AID 161);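 further: 0% = growth of cultures given vehicle only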; conditions: S. cerevisiae sgs1 mgt1 strain, hits give high values
# How it was run: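 Compounds are added to genetically altered yeast, and growth is compared with cultures given vehicle alone to give percent inhibition.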
# [9] = NCI Yeast Anticancer Drug Screen. Data for the CLN2oe strain (AID 163);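 further: 0% = growth of vehicle-only control cultures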; conditions: S. cerevisiae CLN2oe strain, hits give high values
# How it was run: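 Values reflect how much compound exposure reduced yeast growth, referenced to vehicle-exposed cells. Assay organism is a strain with a defined genetic change affecting cell-cycle control.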
# [10] = NCI Yeast Anticancer Drug Screen. Data for the cln2 rad14 strain (AID 165);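 further: 0% = growth equal to vehicle treated cultures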; conditions: S. cerevisiae cln2 rad14 strain, hits give high values
# How it was run: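 Relative to vehicle controls, growth inhibition of compound-treated cln2 rad14 yeast was recorded.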
# [11] = NCI Yeast Anticancer Drug Screen. Data for the bub3 strain (AID 167); conditions: S. cerevisiae bub3 mutant strain, hits give high values
# How it was run: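 Inhibition values come from growth of compound-treated mutant yeast normalised to vehicle-treated controls.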
# [12] = NCI Yeast Anticancer Drug Screen. Data for the wt2 strain (AID 169);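 further: 0% = growth of vehicle-treated yeast cultures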; conditions: S. cerevisiae wt2 strain growth inhibition, hits give high values
# How it was run: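 Values express reduction in yeast growth under compound treatment, referenced to vehicle-treated cells.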
# [13] = NCI Yeast Anticancer Drug Screen. Data for the mlh1 strain (AID 171);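 further: 0% = growth of vehicle-treated control cultures of the same strain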; conditions: S. cerevisiae mlh1 strain growth inhibition, hits give high values
# How it was run: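 Steps: expose the defined-mutant yeast strain to compound; expose a parallel culture to vehicle; measure growth; express compound effect as inhibition relative to the vehicle culture.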
# [14] = NCI Yeast Anticancer Drug Screen. Data for the sgs1 strain (AID 173);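 further: 0% = growth of vehicle-only control cultures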; conditions: S. cerevisiae sgs1 mutant, hits give high values
# How it was run: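 Treat defined-mutant yeast with compound; measure growth; calculate inhibition relative to vehicle-treated cells.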
# [15] = NCI Yeast Anticancer Drug Screen. Data for the mlh1 rad18 strain (AID 175); conditions: S. cerevisiae mlh1 rad18 strain growth inhibition, hits give high values
# How it was run: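 Test agents were incubated with a yeast strain of defined genotype (DNA damage repair defect). Inhibition of growth was derived by comparison with vehicle-exposed cultures.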
# [16] = NCI Yeast Anticancer Drug Screen. Data for the rad18 strain (AID 177); conditions: S. cerevisiae rad18 mutant growth inhibition, hits give high values
# How it was run: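 A genetically defined yeast mutant impaired in DNA damage repair was treated with test compounds, then its growth was measured against cultures receiving vehicle alone.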
# [17] = at 5.0 µM (retest, dose inferred, filed as 0.5)
# [18] = at 50.0 µM (retest, dose inferred, filed as 5.0)
smiles,measurement,setting,value
CCCCCCCN1C(=O)c2ccccc2C1=O,growth inhibition,[1]; at 1.2 µM,-1%
same,growth inhibition,[1]; at 3.7 µM,-1%
same,growth inhibition,[1]; at 11.0 µM,-3%
same,growth inhibition,[1]; at 33.0 µM,11%
same,growth inhibition,[1]; at 100.0 µM,28%
same,growth inhibition,[2]; at 1.2 µM,0%
same,growth inhibition,[2]; at 3.7 µM,-1%
same,growth inhibition,[2]; at 11.0 µM,-1%
same,growth inhibition,[2]; at 33.0 µM,-1%
same,growth inhibition,[2]; at 100.0 µM,0%
same,growth inhibition,[3]; at 1.2 µM,0%
same,growth inhibition,[3]; at 3.7 µM,-1%
same,growth inhibition,[3]; at 11.0 µM,8%
same,growth inhibition,[3]; at 33.0 µM,25%
same,growth inhibition,[3]; at 100.0 µM,35%
same,growth inhibition,[4]; at 1.2 µM,-7%
same,growth inhibition,[4]; at 3.7 µM,-6%
same,growth inhibition,[4]; at 11.0 µM,-5%
same,growth inhibition,[4]; at 33.0 µM,9%
same,growth inhibition,[4]; at 100.0 µM,31%
same,growth inhibition,[5]; at 1.2 µM,-2%
same,growth inhibition,[5]; at 3.7 µM,5%
same,growth inhibition,[5]; [17],-17%
same,growth inhibition,[5]; at 11.0 µM,7%
same,growth inhibition,[5]; at 33.0 µM,26%
same,growth inhibition,[5]; [18],3%
same,growth inhibition,[5]; at 50.0 µM,83.9% (active)
same,growth inhibition,[5]; at 100.0 µM,22%
same,growth inhibition,[6]; at 1.2 µM,-5%
same,growth inhibition,[6]; at 3.7 µM,-8%
same,growth inhibition,[6]; [17],-10%
same,growth inhibition,[6]; at 11.0 µM,-27%
same,growth inhibition,[6]; at 33.0 µM,-6%
same,growth inhibition,[6]; [18],11%
same,growth inhibition,[6]; at 50.0 µM,53.2%
same,growth inhibition,[6]; at 100.0 µM,-11%
same,growth inhibition,[7]; at 1.2 µM,-1%
same,growth inhibition,[7]; at 3.7 µM,-10%
same,growth inhibition,[7]; at 11.0 µM,4%
same,growth inhibition,[7]; at 33.0 µM,13%
same,growth inhibition,[7]; at 100.0 µM,2%
same,growth inhibition,[8]; [17],-14%
same,growth inhibition,[8]; [18],19%
same,growth inhibition,[8]; at 50.0 µM,67.8%
same,growth inhibition,[9]; at 1.2 µM,-1%
same,growth inhibition,[9]; at 3.7 µM,-2%
same,growth inhibition,[9]; at 11.0 µM,-4%
same,growth inhibition,[9]; at 33.0 µM,-6%
same,growth inhibition,[9]; at 100.0 µM,-11%
same,growth inhibition,[10]; [17],-7%
same,growth inhibition,[10]; [18],-8%
same,growth inhibition,[10]; at 50.0 µM,30.6%
same,growth inhibition,[11]; at 1.2 µM,3%
same,growth inhibition,[11]; at 3.7 µM,-4%
same,growth inhibition,[11]; [17],-17%
same,growth inhibition,[11]; at 11.0 µM,28%
same,growth inhibition,[11]; at 33.0 µM,36%
same,growth inhibition,[11]; [18],34%
same,growth inhibition,[11]; at 50.0 µM,73.8% (active)
same,growth inhibition,[11]; at 100.0 µM,37%
same,growth inhibition,[12]; at 1.2 µM,-2%
same,growth inhibition,[12]; at 3.7 µM,-1%
same,growth inhibition,[12]; at 11.0 µM,0%
same,growth inhibition,[12]; at 33.0 µM,11%
same,growth inhibition,[12]; at 100.0 µM,45%
same,growth inhibition,[13]; at 1.2 µM,-12%
same,growth inhibition,[13]; at 3.7 µM,-6%
same,growth inhibition,[13]; at 11.0 µM,-19%
same,growth inhibition,[13]; at 33.0 µM,-19%
same,growth inhibition,[13]; at 100.0 µM,1%
same,growth inhibition,[14]; at 1.2 µM,0%
same,growth inhibition,[14]; at 3.7 µM,-1%
same,growth inhibition,[14]; at 11.0 µM,2%
same,growth inhibition,[14]; at 33.0 µM,14%
same,growth inhibition,[14]; at 100.0 µM,44%
same,growth inhibition,[15]; [17],-31%
same,growth inhibition,[15]; [18],56%
same,growth inhibition,[15]; at 50.0 µM,86.6% (active)
same,growth inhibition,[16]; at 1.2 µM,-1%
same,growth inhibition,[16]; at 3.7 µM,-5%
same,growth inhibition,[16]; at 11.0 µM,-1%
same,growth inhibition,[16]; at 33.0 µM,13%
same,growth inhibition,[16]; at 100.0 µM,28%
